Compounds without any hit were thinned out: in the full panel of roughly 79,000, 15% have a hit. Calls of active or inactive are those of the source. No stated cut-off is given here; in the data, active means growth inhibition above about 70%; inactive means the rest.
Key:
[1] = NCI Yeast Anticancer Drug Screen. Data for the rad52 strain (AID 147);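 further: 0% = growth of vehicle-treated control cultures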; conditions: S. cerevisiae rad52 mutant growth inhibition, hits give high values
Summary of the method: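 Here a repair-compromised yeast strain receives each compound; its growth is then quantified and normalised to vehicle-only controls.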

[2] = NCI Yeast Anticancer Drug Screen. Data for the wt1 strain (AID 149);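 further: 0% = growth of vehicle-treated wt1 cultures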; conditions: S. cerevisiae wt1 strain (SPY 50644) growth inhibition, hits give high values
Summary of the method: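 Measured: growth of wt1 yeast under compound versus vehicle treatment, reported as inhibition.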

[3] = NCI Yeast Anticancer Drug Screen. Data for the rad50EPP+ strain (AID 151);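 further: 0% = growth of vehicle-treated control cultures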; conditions: S. cerevisiae rad50 mutant strain, hits give high values
Summary of the method: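 Read-out is yeast growth inhibition relative to vehicle; cells used were the rad50EPP+ strain.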

[4] = NCI Yeast Anticancer Drug Screen. Data for the mgt1 strain (AID 153); conditions: S. cerevisiae mgt1 mutant growth inhibition, hits give high values
Summary of the method: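 Measured: inhibition of mgt1 yeast growth by compound, normalized to vehicle-treated cultures.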

[5] = NCI Yeast Anticancer Drug Screen. Data for the rad50 strain (AID 155);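 further: 0% = growth of vehicle-only cultures of the same strain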; conditions: S. cerevisiae rad50 strain growth inhibition, hits give high values
Summary of the method: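 Growth of the mutant yeast was measured after compound exposure and referenced to vehicle-treated cultures.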

[6] = NCI Yeast Anticancer Drug Screen. Data for the mec2-1 strain (AID 157); conditions: S. cerevisiae mec2-1 strain, hits give high values
Summary of the method: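 Using mec2-1 yeast: add compound, measure growth, express inhibition versus vehicle-treated cultures.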

[7] = NCI Yeast Anticancer Drug Screen. Data for the rad14 strain (AID 159);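 further: 0% = growth of vehicle-treated control cultures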; conditions: S. cerevisiae rad14 strain growth inhibition, hits give high values
Summary of the method: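 Here, inhibition of yeast growth was measured after compound exposure, using a strain with a genetic defect in DNA damage repair and vehicle-treated cultures as the reference.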

[8] = NCI Yeast Anticancer Drug Screen. Data for the sgs1 mgt1 strain (AID 161);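 further: 0% = growth of cultures given vehicle only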; conditions: S. cerevisiae sgs1 mgt1 strain, hits give high values
Summary of the method: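 Yeast cells carrying a defined DNA-repair defect were exposed to test compounds. Growth inhibition was measured relative to vehicle-treated controls.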

[9] = NCI Yeast Anticancer Drug Screen. Data for the CLN2oe strain (AID 163);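 further: 0% = growth of vehicle-only control cultures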; conditions: S. cerevisiae CLN2oe strain, hits give high values
Summary of the method: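 Whole-cell yeast growth assay. A strain engineered for altered cell-cycle control received compound, and inhibition relative to vehicle-treated cultures was recorded.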

[10] = NCI Yeast Anticancer Drug Screen. Data for the cln2 rad14 strain (AID 165);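 further: 0% = growth equal to vehicle treated cultures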; conditions: S. cerevisiae cln2 rad14 strain, hits give high values
Summary of the method: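 Yeast strain cln2 rad14, bearing defects in cell cycle control and DNA repair, serves as the test system; values reflect growth inhibition compared with vehicle.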

[11] = NCI Yeast Anticancer Drug Screen. Data for the bub3 strain (AID 167); conditions: S. cerevisiae bub3 mutant strain, hits give high values
Summary of the method: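 Whole-cell yeast assay. The mutant strain was incubated with compounds, and growth inhibition was determined by comparison with vehicle-treated cells.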

[12] = NCI Yeast Anticancer Drug Screen. Data for the wt2 strain (AID 169);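 further: 0% = growth of vehicle-treated yeast cultures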; conditions: S. cerevisiae wt2 strain growth inhibition, hits give high values
Summary of the method: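 Treated yeast vs. vehicle-treated yeast: growth inhibition determined.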

[13] = NCI Yeast Anticancer Drug Screen. Data for the mlh1 strain (AID 171);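 further: 0% = growth of vehicle-treated control cultures of the same strain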; conditions: S. cerevisiae mlh1 strain growth inhibition, hits give high values
Summary of the method: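 A yeast strain with a defined genetic lesion serves as the test organism. Cultures receive compound or vehicle, and growth is measured.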

[14] = NCI Yeast Anticancer Drug Screen. Data for the sgs1 strain (AID 173);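 further: 0% = growth of vehicle-only control cultures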; conditions: S. cerevisiae sgs1 mutant, hits give high values
Summary of the method: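 A genetically defined yeast mutant is incubated with the test compound, and its growth is compared to that of the same strain given vehicle.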

[15] = NCI Yeast Anticancer Drug Screen. Data for the mlh1 rad18 strain (AID 175); conditions: S. cerevisiae mlh1 rad18 strain growth inhibition, hits give high values
Summary of the method: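 Steps: expose repair-defective yeast to compound; measure growth; express inhibition against vehicle-treated controls.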

[16] = NCI Yeast Anticancer Drug Screen. Data for the rad18 strain (AID 177); conditions: S. cerevisiae rad18 mutant growth inhibition, hits give high values
Summary of the method: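 Measured value is growth inhibition of a yeast strain bearing a DNA repair alteration, referenced to vehicle-treated cells.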

[17] = at 5.0 µM (retest, dose inferred, filed as 0.5)
[18] = at 50.0 µM (retest, dose inferred, filed as 5.0)

Measured: growth inhibition

CCOC(=O)COc1c(OC)cc(C2C3=C(COC3=O)Oc3cc4c(cc32)OCO4)cc1OC (stereo not drawn)
active: [10]; at 50.0 µM 71%
inactive: [1]; at 1.2 µM 2% | [1]; at 3.7 µM 1% | [1]; at 11.0 µM 0% | [1]; at 33.0 µM 8% | [1]; at 100.0 µM 23% | [2]; at 1.2 µM 1% | [2]; at 3.7 µM 2% | [2]; at 11.0 µM 4% | [2]; at 33.0 µM 3% | [2]; at 100.0 µM 6% | [3]; at 1.2 µM -2% | [3]; at 3.7 µM -16% | [3]; at 11.0 µM -22% | [3]; at 33.0 µM -11% | [3]; at 100.0 µM 15% | [4]; at 1.2 µM -3% | [4]; at 3.7 µM 2% | [4]; at 11.0 µM 0% | [4]; at 33.0 µM 16% | [4]; at 100.0 µM 8% | [5]; at 1.2 µM 1% | [5]; at 3.7 µM 0% | [5]; [17] -4% | [5]; at 11.0 µM 1% | [5]; at 33.0 µM 3% | [5]; [18] -1% | [5]; at 50.0 µM 2.85% | [5]; at 100.0 µM 8% | [6]; at 1.2 µM -1% | [6]; at 3.7 µM 0% | [6]; [17] -8% | [6]; at 11.0 µM -2% | [6]; at 33.0 µM 1% | [6]; [18] -4% | [6]; at 50.0 µM 26.8% | [6]; at 100.0 µM 17% | [7]; at 1.2 µM -3% | [7]; at 3.7 µM -3% | [7]; at 11.0 µM 0% | [7]; at 33.0 µM 4% | [7]; at 100.0 µM 15% | [8]; [17] -9% | [8]; [18] 19% | [8]; at 50.0 µM 14.7% | [9]; at 1.2 µM -2% | [9]; at 3.7 µM -3% | [9]; at 11.0 µM 5% | [9]; at 33.0 µM 2% | [9]; at 100.0 µM 10% | [10]; [17] -1% | [10]; [18] 29% | [11]; at 1.2 µM -4% | [11]; at 3.7 µM 0% | [11]; [17] -13% | [11]; at 11.0 µM 0% | [11]; at 33.0 µM 6% | [11]; [18] 19% | [11]; at 50.0 µM 28.2% | [11]; at 100.0 µM 13% | [12]; at 1.2 µM 0% | [12]; at 3.7 µM 0% | [12]; at 11.0 µM 1% | [12]; at 33.0 µM 3% | [12]; at 100.0 µM 12% | [13]; at 1.2 µM 1% | [13]; at 3.7 µM -1% | [13]; at 11.0 µM -1% | [13]; at 33.0 µM 2% | [13]; at 100.0 µM 12% | [14]; at 1.2 µM 0% | [14]; at 3.7 µM 2% | [14]; at 11.0 µM 1% | [14]; at 33.0 µM 9% | [14]; at 100.0 µM 28% | [15]; [17] -10% | [15]; [18] 49% | [15]; at 50.0 µM -4.55% | [16]; at 1.2 µM 0% | [16]; at 3.7 µM -2% | [16]; at 11.0 µM -11% | [16]; at 33.0 µM -2% | [16]; at 100.0 µM 3%
